Assay results from PubChem BioAssay AID1159580 (chemical genetic matrix, 2015).
“And” between values parts separate entries of the source, which are not always exact repeats. Identical values can stand only once. Screen size: about 5,500 compounds; about 2,000 (36%) were called active. Another 18% or so got no clear call; they are omitted. Rule as the data show it: active = normalized growth mostly below about 0.91 (no sharp cut-off); inconclusive = no clear call, values can overlap the other calls; inactive = mostly above about 0.92. This is one part of the list.

Assay: chemical genetic growth profiling, strain panel (AID 1159580);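 also: tested at 20 µM; growth read once vehicle control cultures reached saturation at 30 °C; 1 = growth at the plate median or of vehicle wells; lower values mean less growth of the strain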
Details: S. cerevisiae deletion strains, growth OD

Measured: normalized growth

CCN1CCN(C(=O)NC(C(=O)N[C@@H]2C(=O)N3[C@@H]2SC(C)(C)[C@@H]3C(=O)O)c2ccccc2)C(=O)C1=O (stereo partly specified)
inactive: locus YAL013W, strain DEP1, stronger effect = lower value 1.01 | locus YAL021C, strain ccr4, stronger effect = lower value 1 | locus YAL026C, strain drs2, stronger effect = lower value 0.999 | locus YAL030W, strain snc1, stronger effect = lower value 1.01 | locus YBL061C, strain skt5, stronger effect = lower value 0.999 | locus YBR009C, strain hhf1, stronger effect = lower value 1.02 | locus YBR021W, strain FUR4, stronger effect = lower value 1.01 | locus YBR023C, strain chs3, stronger effect = lower value 1.01 | locus YBR171W, strain sec66, stronger effect = lower value 1 | locus YBR229C, strain ROT2, stronger effect = lower value 1.01 | locus YBR231C, strain swc5, stronger effect = lower value 0.98 | locus YBR279W, strain paf1, stronger effect = lower value 1 | locus YCL011C, strain gbp2, stronger effect = lower value 1.02 | locus YCL016C, strain dcc1, stronger effect = lower value 1 | locus YCL029C, strain bik1, stronger effect = lower value 1.02 | locus YCL061C, strain MRC1, stronger effect = lower value 0.995 | locus YCL069W, strain vba3, stronger effect = lower value 0.99 | locus YCR088W, strain abp1, stronger effect = lower value 1 | locus YDL005C, strain med2, stronger effect = lower value 0.988 | locus YDL035C, strain GPR1, stronger effect = lower value 0.988 | locus YDL040C, strain nat1, stronger effect = lower value 0.989 | locus YDL074C, strain BRE1, stronger effect = lower value 0.993 | locus YDL101C, strain DUN1, stronger effect = lower value 1.02 | locus YDL134C, strain PPH21, stronger effect = lower value 1.01 | locus YDL185W, strain tfp1, stronger effect = lower value 1.02 | locus YDL192W, strain arf1, stronger effect = lower value 1.01 | locus YDR001C, strain nth1, stronger effect = lower value 0.991 | locus YDR069C, strain doa4, stronger effect = lower value 0.997 | locus YDR101C, strain arx1, stronger effect = lower value 1.01 | locus YDR137W, strain rgp1, stronger effect = lower value 0.975 | locus YDR150W, strain NUM1, stronger effect = lower value 1.02 | locus YDR159W, strain sac3, stronger effect = lower value 1 | locus YDR162C, strain NBP2, stronger effect = lower value 0.997 | locus YDR195W, strain ref2 0.959 | locus YDR297W, strain sur2, stronger effect = lower value 0.996 | locus YDR318W, strain mcm21, stronger effect = lower value 1.02 | locus YDR334W, strain swr1, stronger effect = lower value 1 | locus YDR335W, strain msn5, stronger effect = lower value 0.999 | locus YDR388W, stronger effect = lower value 1.01 | locus YDR392W, strain spt3, stronger effect = lower value 1.03 | locus YDR502C, strain sam2, stronger effect = lower value 1.01 | locus YEL003W, strain gim4, stronger effect = lower value 1.01 | locus YEL037C, strain rad23, stronger effect = lower value 0.997 | locus YEL061C, strain CIN8 (second series), stronger effect = lower value 1 | locus YEL061C, strain CIN8, stronger effect = lower value 1.01 | locus YER015W, strain faa2, stronger effect = lower value 0.992 | locus YER016W, strain bim1, stronger effect = lower value 1 | locus YER110C, stronger effect = lower value 1.02 | locus YER111C, strain swi4, stronger effect = lower value 1 | locus YER155C, strain BEM2 (second series), stronger effect = lower value 0.993 | locus YER155C, strain BEM2, stronger effect = lower value 0.991 | locus YER167W, strain BCK2, stronger effect = lower value 1.01 | locus YFR010W, strain ubp6, stronger effect = lower value 0.984 | locus YGL078C, strain dbp3, stronger effect = lower value 1.01 | locus YGL086W, strain mad1, stronger effect = lower value 1.02 | locus YGL167C, strain pmr1, stronger effect = lower value 1 | locus YGL173C, strain kem1, stronger effect = lower value 0.991 | locus YGL227W, strain vid30, stronger effect = lower value 0.989 | locus YGL240W, strain doc1, stronger effect = lower value 0.975 | locus YGL248W, strain PDE1, stronger effect = lower value 1.01 | locus YGL253W, strain hxk2, stronger effect = lower value 0.999 | locus YGR078C, strain PAC10, stronger effect = lower value 1.02 | locus YGR135W, strain pre9, stronger effect = lower value 1 | locus YGR229C, strain SMI1, stronger effect = lower value 1 | locus YGR252W, strain gcn5, stronger effect = lower value 1.01 | locus YHR013C, strain ard1, stronger effect = lower value 0.975 | locus YHR027C, strain rpn1, stronger effect = lower value 0.996 | locus YHR030C, strain SLT2, stronger effect = lower value 1.01 and 1 | locus YHR079C, strain IRE1 (second series), stronger effect = lower value 1.02 | locus YHR079C, strain IRE1, stronger effect = lower value 1.01 | locus YHR094C, strain hxt1, stronger effect = lower value 1.01 | locus YHR129C, strain ARP1, stronger effect = lower value 1 | locus YHR142W, strain chs7, stronger effect = lower value 0.998 | locus YHR200W, strain rpn10, stronger effect = lower value 1.01 | locus YIL066C, strain RNR3, stronger effect = lower value 1.01 | locus YIL073C, strain SPO22, stronger effect = lower value 1.05 | locus YIL125W, strain kgd1, stronger effect = lower value 1.01 | locus YIR030C, strain dcg1, stronger effect = lower value 1.01 | locus YJL092W, strain hpr5, stronger effect = lower value 1 | locus YJL095W, strain BCK1 (second series), stronger effect = lower value 1 | locus YJL095W, strain BCK1, stronger effect = lower value 1 and 0.999 | locus YJL115W, strain asf1, stronger effect = lower value 0.996 | locus YJL129C, strain trk1, stronger effect = lower value 0.993 | locus YJL134W, strain LCB3, stronger effect = lower value 1.01 | locus YJL154C, strain vps35, stronger effect = lower value 1 | locus YJL164C, strain tpk1, stronger effect = lower value 0.99 | locus YJL166W, strain qcr8, stronger effect = lower value 0.992 | locus YJL168C, strain set2, stronger effect = lower value 1.01 | locus YJL187C, strain SWE1 (second series), stronger effect = lower value 1.03 | locus YJR043C, strain POL32, stronger effect = lower value 0.994 | locus YJR066W, strain TOR1, stronger effect = lower value 0.953
